Insulin prom up = MIN6 insulin promoter up-regulation | actives 0.3% (n = 190,000) | MIN6 insulin promoter-GFP reporter, high-content imaging; hits give high values | z-score at 5 µM;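 active means z-score above 3 at 5 µM with at least 500 cells counted in the well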
Autophagy mod = alters autophagy in cells. actives 0.98% (n = 190,000). calls only at 10 µM (by protocol). MEF GFP-LC3 puncta imaging; test concentration mostly 10 µM;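 active means percentage of spot-positive cells more than 3 SD above its plate mean, without a fluorescence outlier flag or 80% toxicity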;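 further: spot-positive cell cutoff set from DMSO-treated cells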
WT yeast gro inh = growth inhibition of WT yeast, mitochondrial fusion screen; mitochondrial fusion phenotypic screen, WT strain; inhibition, % at 10 µM; actives 2.1% (n = 190,000); AID 1362; in the data active means inhibition above about 58%; tested in S. cerevisiae
L major viab = Leishmania major promastigote growth inhibition; Leishmania major promastigotes, resazurin fluorescence viability; inhibition, % at 10 µM; actives 9% (n = 200,000); AID 1063; in the data active means inhibition above about 50%;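 further: promastigotes grown with compound for 44 hours at 28 °C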
INS promoter inh = TRM-6 insulin promoter activity inhibition; TRM-6 cells (human fetal islet line), insulin promoter-eGFP reporter, imaging; reporter expression induced with tamoxifen; inhibition, % at 2 µM; actives 0.9% (n = 130,000);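 active means inhibition above the mean plus 3 SD, with well images judged a real hit on visual review, cut at about 60% in these data, passing the limit was not always enough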
Active calls of the source: *; i = inactive; x = not tested or not shown; + = active, no number. Sampled rows, rich in hits. Any-hit rate of the full collection: about 11%.

SMILES | Insulin prom up | Autophagy mod | WT yeast gro inh | L major viab | INS promoter inh
Clc1ccc(OCCn2ccnc2)c(Br)c1 | 0.1 | i | 48 | 31 | -22
COc1cc(/C=C2\SC(c3ccc(C)cc3)=NC2=O)cc(OC)c1O | 0.18 | i | 8 | 57* | 4
O=[N+]([O-])c1cccc(-c2ccc(/C=N/NC(=S)NCc3ccco3)o2)c1 | -0.25 | x | x | x | x
O=[N+]([O-])c1nn(-c2ccc(Cl)cc2)n(O)c1=NCc1ccncc1 | -1.5 | i | -3 | 75* | x
O=C(Cc1csc(Nc2nc(=S)[nH]c3ccccc23)n1)NCCCN1CCN(c2ccccc2F)CC1 | -0.46 | + | 5 | 22 | -7
CCOc1ccc(OCCN2CCCCC2)cc1 | 0.21 | i | -8 | 1 | 62*
O=C(NCC(c1cccnc1)N1CCN(c2ccccc2)CC1)C1CCCCC1 (stereo not given) | -0.12 | i | 9 | 74* | -181
CCOC(=O)c1ccc(NC(=O)C(C)N2C(=O)c3ccccc3C2=O)cc1 (stereo not given) | -0.27 | i | 15 | -6 | x
CC1CN(C(=O)N[C@@H](Cc2ccccc2)C(=O)O)CC(C)O1 (stereo not given in full) | 0.38 | i | -5 | 80* | x
O=C(Nc1ccc(-c2cn3ccccc3n2)cc1)c1ccco1 | -0.03 | i | 33 | -3 | -54
C/C(=N/NC(=O)CN1CCN(Cc2ccccc2Cl)CC1)c1cccnc1 | 0.06 | x | x | x | x
Cn1c(CO)cnc1SCc1ccc(Cl)cc1 | x | i | 5 | -2 | -7
N#Cc1ccsc1NC(=O)COC(=O)c1ccc(NC(N)=O)cc1 | -0.08 | i | 3 | -2 | x
CCn1c(=N)n(CC(O)c2ccccc2)c2ccccc21 (stereo not given) | -0.9 | i | -10 | 12 | -38
Cc1nc2ccc(N=NC3=C(O)CC(C)(C)CC3=O)cc2s1 | 1.2 | i | -14 | 91* | 17
CC(=O)c1ccc(N2CCC(c3cc(-c4ccc(Cl)cc4Cl)n[nH]3)CC2)c([N+](=O)[O-])c1 | x | i | 2 | 16 | -22
Cc1cccc(Nc2nc(N)c([N+](=O)[O-])c(N3CCC(C)CC3)n2)c1 | -0.58 | i | 32 | 15 | -7
S=C(NCCc1ccccn1)Nc1ccccc1Cl | -0.31 | i | 4 | 9 | -24
COc1ccc(CN2CCN(C(=O)C3CCC(CNS(=O)(=O)c4ccc(C)cc4)CC3)CC2)c(OC)c1OC (stereo not given) | -1.5 | + | -4 | 7 | x
COC(=O)c1cc(NC(=O)CC2SC(=Nc3ccccc3)N(CCc3c[nH]c4ccccc34)C2=O)cc(C(=O)OC)c1 (stereo not given) | -1.4 | i | 8 | 99* | x
CCc1nccn1C(=O)c1cnn2c(C(F)F)cc(-c3ccc(C)cc3)nc12 | -1.1 | i | -22 | -4 | x
CC1CC2(CCCC2)N(C(=O)c2ccccc2)Cc2ccccc21 (stereo not given) | -0.42 | i | 72* | 13 | 10
COc1ccccc1CN1C(=O)CN(C2CCCCCC2)C(=O)C1c1ccc(F)cc1 (stereo not given) | -0.07 | i | 12 | 19 | -43
Cc1ccc(S(=O)(=O)NC2CCCCC2)c(C)c1NS(C)(=O)=O | -0.43 | i | -11 | 2 | x
S=C(NC1CCCCC1)N1CCN(Cc2ccccc2)CC1 | 0.28 | i | -2 | 2 | -24
SMILES | Insulin prom up | Autophagy mod | WT yeast gro inh | L major viab | INS promoter inh
CCOc1c(Br)cc(CNCc2cccs2)cc1OC | 0.28 | i | -5 | 3 | x
CCn1ccnc1CN(C)Cc1cn(-c2ccc(C)cc2)nc1-c1cccc(C)c1 | -0.57 | i | 68* | 78* | x
CCOC(=O)Nc1ccccc1C(=O)N1CCOCC1 | 1.2 | i | 11 | -4 | x
CCOC(=O)C1=NN(c2ccccc2)C(=O)/C1=C\c1ccc(N(C)C)cc1 | 0.17 | i | 7 | 89* | x
CCN(CC)CCn1c2ccc(F)cc2c2nc(C)sc21 | x | i | 8 | 6 | -85
COC(/C=C/Nc1ccc(Br)cc1)=C(C#N)C#N | 0.12 | i | 5 | -11 | x
CCOC(=O)C1=C(c2ccccc2)Nc2ncnn2C1c1cc(OC)cc(OC)c1OC (stereo not given) | -0.06 | i | -16 | 92* | x
O=[N+]([O-])c1ccc(N/N=C/c2cn(Cc3ccc(F)cc3)c3ccccc23)nc1 | x | + | -19 | -4 | x
CC(C)C(=O)Nc1cc(S(=O)(=O)Nc2ccc(Cl)cc2)ccc1Cl | -0.01 | i | 74* | -1 | x
C/C(=N\NC(=S)NCc1ccccc1)c1cccc(Br)c1 | 0.97 | i | 70* | -2 | x
Cc1cc(N2CCN(C)CC2)nc2ccc(NC(=S)N3CCCCCC3)cc12 | 0.3 | i | 20 | 22 | x
